From PubChem BioAssay (NCATS)
Results filed as inconclusive are left out. Calls of active or inactive are those of the source. Unless noted, calls follow the shape of the dose curve; as a rule, active = well fitted curve in the direction sought with a large enough effect; inconclusive = small, poorly fitted or top-dose-only effect, or another doubt; inactive = no such curve, though single readings can be large; an effect the other way counts as inactive or inconclusive.

What was measured:
[1] = qHTS for Inhibitors of Plasmodium falciparum (DD2) proliferation (AID 504314);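 also: parasite DNA measured by SYBR Green fluorescence after red cell lysis; plate controls were DMSO vehicle for no effect and artemisinin wells for full effect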
Method in brief: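 Quantitative HTS growth inhibition: SYBR Green I binding to parasite DNA after 72 h drug exposure of infected erythrocytes (0.3% parasitemia, 2.5% hematocrit). Signals normalized per plate to inhibitor and vehicle wells.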

[2] = qHTS for Inhibitors of Plasmodium falciparum (GB4) proliferation (AID 504315);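 also: 0% = DMSO vehicle and -100% = 0.29 µM artemisinin control; nearly all actives have a fitted effect of over 50% in size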
Method in brief: (§1)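 Erythrocytes infected with P. falciparum line (0.3% parasitemia, 2.5% hematocrit final) incubated with compounds 72 h at 37 °C, 5% CO2; SYBR Green lysis buffer added, fluorescence read next day. Normalized to 0.29 uM artemisinin and DMSO.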

[3] = qHTS for Inhibitors of Plasmodium falciparum (7G8) proliferation (AID 504316);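 also: series mostly up to about 6.7 µM; 0% = DMSO vehicle and -100% = 0.29 µM artemisinin full kill; nearly all actives have a fitted effect of over 65% in size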
Method in brief: as §1

[4] = qHTS for Inhibitors of Plasmodium falciparum (HB3) proliferation (AID 504318);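 also: 0% = DMSO vehicle and -100% = artemisinin control; nearly all actives have a fitted effect of over 60% in size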
Method in brief: as §1

[5] = qHTS for Inhibitors of Plasmodium falciparum (CP250) proliferation (AID 504320);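 also: plate controls were DMSO vehicle for no effect and 0.29 µM artemisinin control for full effect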
Method in brief: as §1

[6] = biological target: Atrial natriuretic peptide receptor 1 (Homo sapiens) (UniProt P16066); experiment: Natriuretic polypeptide receptor (hNpr1) antagonism - Pilot CMLD screen (AID 1347052; calls by dose curve;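 also: cGMP level read as GloSensor luciferase luminescence after agonist stimulation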; also: potency is read from the fitted curve at half-maximal effect)
Chain of Atrial natriuretic peptide receptor 1 (Homo sapiens) (P16066 whole entry, looked up): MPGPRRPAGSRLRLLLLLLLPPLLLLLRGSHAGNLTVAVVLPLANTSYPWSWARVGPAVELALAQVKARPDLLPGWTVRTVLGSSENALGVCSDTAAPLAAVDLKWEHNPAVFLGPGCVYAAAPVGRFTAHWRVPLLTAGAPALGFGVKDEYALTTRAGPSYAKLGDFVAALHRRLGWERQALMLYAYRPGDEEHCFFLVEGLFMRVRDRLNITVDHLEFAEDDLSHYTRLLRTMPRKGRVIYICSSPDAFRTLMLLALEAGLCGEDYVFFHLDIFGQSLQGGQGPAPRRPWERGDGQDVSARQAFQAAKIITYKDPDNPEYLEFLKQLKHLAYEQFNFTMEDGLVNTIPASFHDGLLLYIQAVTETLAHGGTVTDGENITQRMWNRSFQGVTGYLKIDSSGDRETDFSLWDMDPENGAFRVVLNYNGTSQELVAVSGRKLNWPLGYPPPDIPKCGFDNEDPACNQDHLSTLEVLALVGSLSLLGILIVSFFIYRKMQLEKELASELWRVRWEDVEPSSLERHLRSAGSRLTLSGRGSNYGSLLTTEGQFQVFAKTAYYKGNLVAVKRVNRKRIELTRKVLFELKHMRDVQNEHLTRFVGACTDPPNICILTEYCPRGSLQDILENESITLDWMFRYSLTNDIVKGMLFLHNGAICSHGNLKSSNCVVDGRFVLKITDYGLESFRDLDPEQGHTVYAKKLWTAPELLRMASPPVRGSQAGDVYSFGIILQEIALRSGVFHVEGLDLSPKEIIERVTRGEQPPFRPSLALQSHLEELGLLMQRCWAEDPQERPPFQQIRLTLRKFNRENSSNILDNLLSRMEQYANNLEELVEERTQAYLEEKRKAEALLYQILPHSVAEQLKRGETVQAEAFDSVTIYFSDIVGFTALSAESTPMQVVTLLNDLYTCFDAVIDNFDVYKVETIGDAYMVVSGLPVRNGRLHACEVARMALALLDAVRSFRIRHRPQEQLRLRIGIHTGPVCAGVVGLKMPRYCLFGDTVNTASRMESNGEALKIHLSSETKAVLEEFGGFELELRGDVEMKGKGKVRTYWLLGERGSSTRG

C=CC[C@@](C(C)=O)(C(=O)OC)[C@@H](NC(=O)OC)c1ccccc1
inactive: Potency [1] | Potency [2] | Potency [3] | Potency [4] | Potency [5] | Potency [6]

CCN1C(=NCCc2ccc(Br)cc2)N[C@@H](c2ccccc2)[C@H](C(=O)OC)[C@H]1C
inactive: Potency [1] | Potency [2] | Potency [3] | Potency [4] | Potency [5] | Potency [6]

CCCCC1=CC2=C(c3ccco3)C(=O)C(C)(OC(=O)c3ccc(OC)cc3)C(=O)C2=CN1CCCN(CC)CC (centres undefined)
inactive: Potency [1] | Potency [2] | Potency [3] | Potency [4] | Potency [5] | Potency [6]

CCN1C(=NCCc2c[nH]c3ccccc23)NC(c2ccccc2)C(C(=O)OC)=C1C (centres undefined)
inactive: Potency [1] | Potency [2] | Potency [3] | Potency [4] | Potency [5] | Potency [6]

Cc1cc2c(nc1C)CCCN2CC(O)CN1CCN(C)CC1 (centres undefined)
inactive: Potency [1] | Potency [2] | Potency [3] | Potency [4] | Potency [5] | Potency [6]

C[C@@H]1CC[C@H]2C(=O)N3[C@@H](CC[C@@H](C)[C@@H]3c3ccc(-c4ccco4)cc3)C(=O)N2[C@@H]1c1ccc(-c2ccco2)cc1
inactive: Potency [1] | Potency [2] | Potency [3] | Potency [4] | Potency [5] | Potency [6]

C=CCOC(=O)C1=C(C)N(CC)C(=O)NC1c1ccccc1 (centres undefined)
inactive: Potency [1] | Potency [2] | Potency [3] | Potency [4] | Potency [5] | Potency [6]

CO[C@@H]1c2cc(F)ccc2C(=CCCOC(=O)CC=Cc2ccccc2)[C@H]1C
inactive: Potency [1] | Potency [2] | Potency [3] | Potency [4] | Potency [5] | Potency [6]

C=CCN1C=C2C(=O)C(C)(OC(=O)c3ccc(OC)cc3)C(=O)C(c3ccco3)=C2C=C1CCCC (centres undefined)
inactive: Potency [1] | Potency [2] | Potency [3] | Potency [4] | Potency [5] | Potency [6]

C#CCN1C(=O)CC[C@@]23C1=NC(C(=O)OC)=C(C(=O)OC)[C@@H]2N(Cc1ccccc1)c1ccccc13
inactive: Potency [1] | Potency [2] | Potency [3] | Potency [4] | Potency [5] | Potency [6]

CC=COC(=O)N[C@@H](c1ccccc1)[C@]1(C(=O)OC)CCCC1=O
inactive: Potency [1] | Potency [2] | Potency [3] | Potency [4] | Potency [5] | Potency [6]

CC(=O)OC[C@H]1O[C@H](C#Cc2ccc(F)cc2F)C=C[C@H]1OC(C)=O
inactive: Potency [1] | Potency [2] | Potency [3] | Potency [4] | Potency [5] | Potency [6]

C[C@@H]1C=CCCO[C@]12C(=O)N(Cc1ccc(F)cc1)c1ccccc12
inactive: Potency [1] | Potency [2] | Potency [3] | Potency [4] | Potency [5] | Potency [6]

COC(=O)C1=C[C@@H]([C@@H](C)[C@H](OC)c2ccccc2Br)[C@@H]2OCC[C@H]12
inactive: Potency [1] | Potency [2] | Potency [3] | Potency [4] | Potency [5] | Potency [6]

COC(=O)N[C@H](CC(C)=O)c1cccc(C(F)(F)F)c1
inactive: Potency [1] | Potency [2] | Potency [3] | Potency [4] | Potency [5] | Potency [6]

CC1(C)O[C@H]2O[C@H]([C@H](O)CON=C3[C@H]4CCn5c(=O)n(-c6ccccc6)c(=O)n5[C@@H]4[C@H](O)[C@@H]4O[C@H]34)[C@H](O)[C@@H]2O1
inactive: Potency [1] | Potency [2] | Potency [3] | Potency [4] | Potency [5] | Potency [6]

C=CCO[C@@H]1C=C[C@@H](c2ccccc2)O[C@@H]1COC
inactive: Potency [1] | Potency [2] | Potency [3] | Potency [4] | Potency [5] | Potency [6]

CCCCc1nc2c(c3c1C[C@H](C)OC3)CN(S(=O)(=O)c1ccc(C)cc1)CC2
inactive: Potency [1] | Potency [2] | Potency [3] | Potency [4] | Potency [5] | Potency [6]

O=C(C=Cc1cccc([N+](=O)[O-])c1)c1ccccc1
inactive: Potency [1] | Potency [2] | Potency [3] | Potency [4] | Potency [5]
active: Potency [6] 2990 nM

COC(=O)N[C@@H](C=Cc1ccco1)[C@]1(C(=O)OC)CCCC1=O
inactive: Potency [1] | Potency [2] | Potency [3] | Potency [4] | Potency [5] | Potency [6]

C=C(C#CCCO)CCN1C=C(C(=O)OCC)C(c2ccccc2)NC1=O (centres undefined)
inactive: Potency [1] | Potency [2] | Potency [3] | Potency [4] | Potency [5] | Potency [6]

COc1cc(OC)c2c(c1)OC1Cc3cc(OC)c(OC)cc3C2O1 (centres undefined)
inactive: activity, negative = inhibition [1] -3.4% [at 1.12 µM] | Potency [2] | Potency [3] | Potency [4] | Potency [5] | Potency [6]

COC(=O)c1c(C(=O)OC)c2c3ccccc3cc(-c3ccccc3)n2c1C(=O)OC
inactive: Potency [1] | Potency [2] | Potency [3] | Potency [4] | Potency [5] | Potency [6]

CC(=O)OC[C@H]1O[C@H](c2cc(C)cc(C)c2)C=C[C@H]1OC(C)=O
inactive: Potency [1] | Potency [2] | Potency [3] | Potency [4] | Potency [5] | Potency [6]
